Assay results as given in PubChem BioAssay AID1159524 (National Center for Advancing Translational Sciences (NCATS), 2015).
About 5,100 (1.2%) of roughly 410,000 compounds were called active. Inconclusive results (about 8%) are left out. Shown is part of a subset that was picked to be rich in actives. Unmarked numbers belong to inactive results. Calls come from the whole dose curve; tested in HEK293T cells.

Assay: High Throughput Screening for Foot and Mouth Disease Virus Antivirals; note: read-out not given here; nearly all actives have a fitted effect of over 45% in size
Details: FMDV antiviral cell-based qHTS; series mostly up to 57.9 µM; activity change, negative = inhibition: at the top concentration
% is set by controls: 0 for no effect and ±100 for the full control effect; potency is the fitted concentration of half-maximal effect.

| Compound | activity change, negative = inhibition | Potency |
| --- | --- | --- |
| Cc1cccc(N2CCN(C(=O)c3ccc4c(c3)CCN4S(=O)(=O)c3ccccc3)CC2)c1C | -17.5% |  |
| COc1ccc(C2Sc3ccccc3NC3=C2C(=O)c2ccccc23)c(OC)c1OC (stereo not given) | 8.34% |  |
| CC1CCN(S(=O)(=O)c2ccc3c(c2)n(C)c(=O)n3C)CC1 | -2.39% |  |
| CCOC(=O)C1CCCN(C(=O)c2ccc(-n3ccc4ccccc43)s2)C1 (stereo not given) | -12.6% |  |
| Cc1cccc(CC(=O)Nc2cccc(-c3cn4cccnc4n3)c2)c1 | 18.4% |  |
| COC(=O)CCNc1ccc2c(c1)OCCO2 |  | 11.2 µM (active) |
| N#CCCn1c(=O)c(-c2cc(F)cc(F)c2)nc2cnc(Oc3ccccc3)nc21 | -7.27% |  |
| Cc1c(NC(=O)C(C)(C)C)cccc1-c1nc2ccccc2s1 | -7.55% |  |
| CCCc1nc(SCC(=O)N2CCCC2)c2c(=O)n(C)c(=O)n(C)c2n1 | -3.3% |  |
| COc1ccc(-c2c(C)c3ccc(O)c(CN4CCCC4)c3oc2=O)cc1OC | -12.7% |  |
| C=CCN1C(=O)NC(=O)/C(=C/c2ccc(OCC(=O)Nc3ccc(C)cc3)cc2)C1=O | 17% |  |
| Cc1ccc(C)c(N2CCN(C(=O)Cn3ncc4c(=O)oc5ccc(C)cc5c43)CC2)c1 | 0% |  |
| Cc1noc(C)c1-c1nccc(N2CCOCC2)n1 | -12.1% |  |
| CCOC(=O)C1=C(c2ccc(OC)cc2)C(=O)c2ccccc2C1=O |  | 3.55 µM (active) |
| CCc1cnc2c(c1SCC(=O)c1ccccc1)c(=O)n(C)c(=O)n2C | -24.2% |  |
| Cc1ccc(-c2cn3cc([N+](=O)[O-])ccc3n2)cc1 |  | 11.2 µM (active) |
| O=C(O)c1cc(S(=O)(=O)N(Cc2ccccc2)c2ccccc2)ccc1Cl | 6.32% |  |
| O=C(NCc1ccc(Cl)cc1)c1ccc2c(c1)nnn2C1CCCC1 | -14.3% |  |
| Cc1cccc2nc(-c3ccc(Cl)s3)c(Nc3ccc4c(c3)OCCO4)n12 | 42.3% |  |
| Cc1cc(C(=O)NCC2Cc3cccc(-c4cncnc4)c3O2)c(C)o1 (stereo not given) | -7.51% |  |
| O=C(NCc1ccccc1)C(=O)NCC(c1ccco1)S(=O)(=O)c1ccc(Cl)cc1 (stereo not given) |  | 31.6 µM (active) |
| COc1ccc(Cc2nc3ccc(C(=O)NCc4ccccc4C)cc3o2)cc1 | -13.5% |  |
| Cc1n[nH]c(C)c1S(=O)(=O)N1CCCC(C(=O)NCC2COc3ccccc3O2)C1 (stereo not given) | -9.84% |  |
| C=CC(C1=CC(=O)C=CC1=O)c1ccc(O)cc1 (stereo not given) | -1.66% |  |
| CCCCC/C=C\C/C=C\CCCCCCCCCC(=O)O | -17.4% [at 6.7 µM] |  |

| Compound | activity change, negative = inhibition | Potency |
| --- | --- | --- |
| Cc1cccn2c(=O)c(C(=O)NC(C)c3ccccc3)cnc12 (stereo not given) | -0.0366% |  |
| COc1cccc(C(=O)N(Cc2cccc(Cl)c2)Cc2ccco2)c1 | 0% |  |
| Cc1cccc(-n2ncc(C(=O)N3CCC(C)CC3)c2C2CCN(C(=O)OC(C)(C)C)CC2)c1 | -4.72% |  |
| Cn1cc(-c2nc3cnc(N4CCNCC4)nc3n(CCC#N)c2=O)c2ccccc21 | -2.62% |  |
| COCCCNC(=O)c1ccc(-c2c(C)noc2C)c2ccoc12 | 27.2% |  |
| Cc1ccccc1OCC(=O)Nc1ccc(N2CCN(C(=O)C(C)C)CC2)c(Cl)c1 |  | 14.1 µM (active) |
| CCCCC(=O)N(C)c1c(CC)nc2c(OCc3ccc(Cl)cc3Cl)cccn12 | -24.1% |  |
| COc1ccc(-c2nc3cnc(Oc4ccccc4)nc3n(Cc3cccs3)c2=O)cc1 | 5.33% |  |
| COc1ccccc1CNc1ncncc1-c1cccc(NS(C)(=O)=O)c1 | -15.9% |  |
| CCC(C)[C@@H](N)C(=O)O (stereo not given in full) | 0.711% |  |
| CC(=O)Nc1cc(C(=O)N2CCc3c(Cl)cccc3C2)cc2ncn(CCc3ccccn3)c12 | -13.7% |  |
| O=C(CSc1ccccc1F)NC1CCS(=O)(=O)C1 (stereo not given) | 2.56% |  |
| COc1ccc(C)cc1NC(=O)CCc1c(C)nn(-c2ccc(N3CCOCC3)nn2)c1C | 13.7% |  |
| c1ccc2c(NC3C4CC5CC(C4)CC3C5)nc(N3CCOCC3)nc2c1 (stereo not given) |  | 25.1 µM (active) |
| Oc1c(Cl)cc(Cl)c(Cl)c1Cc1c(O)c(Cl)cc(Cl)c1Cl |  | 5.62 µM (active) |
| COC(=O)c1ccccc1NC(=O)c1ccc2c(=O)n3c(nc2c1)CCCCC3 | -21.2% |  |
| CN(C)S(=O)(=O)c1ccc(NC(=O)COC(=O)c2n[nH]c3ccccc23)cc1 |  | 22.4 µM (active) |
| O=C(O)C1CCCN1S(=O)(=O)c1ccc(Br)cc1 (stereo not given) | -7.27% |  |
| Cc1ccc(-c2nn(CCC(=O)Nc3ccc(Cl)c(Cl)c3)c(=O)c3ccccc23)cc1 | 1.63% |  |
| CCC(=O)N1c2ccccc2CC1C(=O)N1CCN(c2cccc(OC)c2)CC1 (stereo not given) | -4.67% |  |
| O=C(/C=C/Sc1ncn[nH]1)c1ccc(Cl)cc1 |  | 28.2 µM (active) |
| CC(C)[C@H](CO)Nc1nc(Nc2cc(N)cc(Cl)c2)c2ncn(C(C)C)c2n1 | -25.5% |  |
| COc1cccc(-c2nc(Nc3ccncc3)c3ccccc3n2)c1 | -29.5% |  |
| O=C(O)CCn1cc(C=C2C(=O)NC(=S)NC2=O)c(-c2cccc(Br)c2)n1 | 3.84% |  |
| Cc1ccc(-c2cn3cc(C)ccc3n2)cc1 |  | 8.91 µM (active) |
